Test results from ChEMBL document CHEMBL1157539, “Thousands of chemical starting points for antimalarial lead identification” (Nature, 2010).

Tests used:
Format in all cases: functional
Plasmodium falciparum [1] = assay: GSK_TCMDC: Inhibition of Plasmodium falciparum 3D7 in whole red blood cells, using parasite LDH activity as an index of growth. Test compounds present at 2uM
Plasmodium falciparum [2] = assay: GSK_TCMDC: Inhibition of Plasmodium falciparum Dd2 in whole red blood cells, using parasite LDH activity as an index of growth. Test compounds present at 2uM
HepG2 = assay: GSK_TCMDC: Percent inhibition of human HepG2 cell line. Test compounds present at 10uM.

SMILES | Inhibition (Plasmodium falciparum [1]) | Inhibition (Plasmodium falciparum [2]) | Inhibition (HepG2)
Cc1nnsc1C(=O)Nc1ccc(-c2cccc(-c3nc4cc(F)ccc4[nH]3)c2)cc1 | 96% | 27% | 44%
O=C(/C=C/c1ccccc1Cl)Nc1ccc(Br)c(OCCN2CCN(CCN3CCCC3)CC2)c1.O=C(O)C(=O)O | 99% | 89% | 26%
Cn1cncc1-c1ccc2ncnc(Nc3ccc4c(cnn4Cc4ccccc4)c3)c2c1 | 100% | 99% | 1%
COc1ccc(-c2ccc(NC(=O)c3ccc(C#N)cc3)cc2)cc1CN1CCC(O)CC1.O=C(O)C(F)(F)F | 94% | 28% | 24%
CN1CCC(N2CCN(Cc3ccc(-c4cccc(-c5nc6ccccc6[nH]5)c4)cc3)CC2)CC1.O=C(O)C(F)(F)F | 99% | 100% | 48%
CN=C(NC)c1cccc(NC(=O)C=Cc2ccc(C=CC(=O)Nc3cccc(C(=NC)NC)c3)cc2)c1.Cl | 98% | 99% | 21%
Cc1cc(C(F)(F)F)cc(-n2ncc(-c3ccc(C(=O)NCc4ccccc4N)cc3)c2N)n1.O=C(O)C(F)(F)F | 99% | 89% | 10%
CC(C)N(CCOc1ccc2c(c1)N(C(=O)Nc1ccc(Cl)c(Cl)c1)CC2)C(C)C.O=C(O)C(F)(F)F | 100% | 39% | 15%
CCOc1ccc(C2CCN(CCCCNC(=O)c3ccc(NC(=O)c4ccc(Cl)cc4)cc3)CC2)c(CC)c1 | 100% | 64% | 44%
COc1cc(Cc2cnc(N)nc2N)ccc1OCc1ccc(F)c(F)c1 | 90% | 31% | 10%
O=C(Nc1cccc(C(F)(F)F)c1)N1CCOC(CCN2CCC3(CCc4ccccc43)CC2)(c2ccc(Cl)c(Cl)c2)C1 (stereo unspecified) | 99% | 70% | 31%
Oc1ccc2[nH]cc(C3CCN(CCCCCCCCCN4CCC(c5c[nH]c6ccc(O)cc56)CC4)CC3)c2c1 | 100% | 2% | 22%
Cc1cc(Cl)c(S(=O)(=O)N2CCc3ccccc32)cc1OCC(=O)NC1CCCCC1 | 100% | 93% | 28%
CN1CCC(NCc2cccc(-c3cccc(S(=O)(=O)NCc4ccccc4)c3)c2)CC1.O=C(O)C(F)(F)F | 100% | 6% | 57%
Cl.Oc1cccc(-c2nc3cc(C4=NC5CCCCC5N4)ccc3[nH]2)c1 (stereo unspecified) | 98% | 97% | 0%
COc1ccc2sc(CNCCCNc3cc(=O)c4ccccc4[nH]3)c(Cl)c2c1.Cl | 85% | 42% | 1%
C(=Cc1nc2ccccc2s1)c1ccc2c(c1)OCCO2.Cl | 98% | 96% | 13%
Cc1cc(NCCc2ccccc2)nc(NC(=N)Nc2cccc([N+](=O)[O-])c2)n1 | 100% | 100% | 21%
O=C(Nc1cccc(CN2CCCN(Cc3ccc(F)cc3)CC2)c1)c1cc2ccccc2s1.O=C(O)C(F)(F)F | 91% | 36% | 29%
CCCCn1c(Sc2ccc(C#N)c([N+](=O)[O-])c2)nnc1-c1cc(OC)cc(OC)c1 | 94% | 70% | 7%
Clc1nc(Cl)c2c(ccn2Cc2ccccc2)n1 | 100% | 61% | 0%
Cc1cccnc1CNc1nccc2c(C)c(C)[nH]c12.Cl | 100% | 28% | 27%
Cl.Clc1ccc(OCCC2CCN(CCCCCCN3CCCCC3)CC2)cc1Cl | 97% | 36% | 86%
N#Cc1ccc(N(CCOC(=O)c2ccccc2)Cc2ccccc2C(F)(F)F)cc1C(F)(F)F | 92% | 67% | 6%

SMILES | Inhibition (Plasmodium falciparum [1]) | Inhibition (Plasmodium falciparum [2]) | Inhibition (HepG2)
CCOCCCNc1sc(S(=O)(=O)c2ccccc2)nc1S(=O)(=O)c1ccc(C)cc1 | 96% | 87% | 0%
CNC(=O)c1ccc2nc(C3CC3)n(CC3CCN(S(=O)(=O)c4cccc(Cl)c4)CC3)c2c1.O=C(O)C(F)(F)F | 100% | 100% | 0%
CCCCCCN1CCN(Cc2cccc(NC(=O)c3cc4ccccc4o3)c2)CC1.O=C(O)C(F)(F)F | 93% | 83% | 20%
CC(C)(C)c1ccc(O)c(CNC2CCCCC2)c1.Cl | 100% | 98% | 5%
CC(C)(C)c1ccc(S(=O)(=O)Nc2ccccc2Cn2nc(N3CCNCC3)ccc2=O)cc1.O=C(O)C(F)(F)F | 98% | 97% | 0%
OCCOCCNCc1cccc(C#Cc2cc3ncnc(Nc4ccc(OCc5cccc(F)c5)c(Cl)c4)c3s2)n1 | 96% | 46% | 35%
COc1cc2nc(N3CCC(CNC(=O)c4cccc5cc[nH]c45)CC3)nc(N)c2cc1OC | 98% | 24% | 33%
COc1cccc(-c2ccc3c(-c4ccc(F)cc4)cnc(N)c3c2)c1.O=CO | 100% | 70% | 27%
Nc1nccc2ccc(-c3ccc(NC(=O)Nc4cc(C(F)(F)F)ccc4F)cc3)cc12.O=C(O)C(F)(F)F | 100% | 100% | 99%
CN(C)c1cccc2c(S(=O)(=O)Nc3cccc(CCN4CCC(N5CCCCC5)CC4)c3)cccc12 | 98% | 54% | 41%
Cl.O=C(NCCCCN1CCC(c2ccc3c(c2OCCO)CCCC3)CC1)c1ccc(-c2ccc(C(F)(F)F)cc2)cc1 | 98% | 38% | 100%
CC(C)(C)c1ccc(CNC(=O)c2ccc(-c3nc4cc(C(C)(C)C)ccc4[nH]3)cc2)cc1 | 96% | 49% | 21%
N=C(NCCCCCCNC(=N)NC(=N)c1ccc(Cl)cc1)NC(=N)c1ccc(Cl)cc1 | 98% | 99% | 10%
COc1cc(NC(=O)/C=C/c2cc(F)cc(F)c2F)cc(OCCN2CCC3(CC2)OCCO3)c1.O=C(O)C(=O)O | 98% | 26% | 17%
COc1ccc2nc(-c3cc(-c4ccc(NC(=O)CN5CCOCC5)cc4)cnc3N)[nH]c2c1 | 100% | 72% | 52%
N#Cc1ccc(-c2ccc(OCC(O)CN3CCCN(Cc4cccc(O)c4Cl)CC3)cc2)cc1 (stereo unspecified) | 98% | 66% | 3%
CCC/C=C/c1c(CNCCCNc2cc(=O)c3ccccc3[nH]2)sc(CC)c1Br.Cl | 88% | 71% | 8%
O=C(NCc1ccc(C(=O)NCc2cccc3ccccc23)cc1)c1ccc(O)c(-c2ccc(Cl)c(Cl)c2)c1 | 100% | 31% | 0%
O=C(NCCCCN1CCC(c2ccc3c(c2OCc2ccncc2)CCCC3)CC1)c1ccc(-c2ccc(C(F)(F)F)cc2)cc1 | 100% | 92% | 96%
CCOc1cccc2nc(NCCCNCc3ccc(Cl)c(Cl)c3)cc(NCCCNCc3ccc(Cl)c(Cl)c3)c12 | 98% | 58% | 96%
CC1N=C(N)N=C(N)N1OCc1ccccc1.Cl (stereo unspecified) | 94% | 72% | 62%
Cc1cc2c(cc1C(F)(F)F)N(C(=O)Nc1cccc(C(=O)NC3CCN(Cc4ccccc4)CC3)c1)CC2 | 91% | 0% | 19%
Cc1cc(-c2cccc(CNCc3ccc(F)cc3)c2)ccc1S(=O)(=O)NCCN1CCCC1.O=C(O)C(F)(F)F | 100% | 64% | 49%
